Bioassay records: PubChem BioAssay, National Center for Advancing Translational Sciences (NCATS)
This is a sample that favours compounds with a hit; in the whole collection about 21% have one here.
FBPA Giardia inh – qHTS Assay for Inhibitors of Fructose-1,6-bisphosphate Aldolase from Giardia Lamblia; 290,000 tested, 0.71% active; purified Giardia FBPA; Potency, µM (series often up to 59.6 µM), usual class: inhibitors; note: nearly all actives have a fitted effect of over 55% in size
Target sequence (A8B2U2 whole entry, looked up): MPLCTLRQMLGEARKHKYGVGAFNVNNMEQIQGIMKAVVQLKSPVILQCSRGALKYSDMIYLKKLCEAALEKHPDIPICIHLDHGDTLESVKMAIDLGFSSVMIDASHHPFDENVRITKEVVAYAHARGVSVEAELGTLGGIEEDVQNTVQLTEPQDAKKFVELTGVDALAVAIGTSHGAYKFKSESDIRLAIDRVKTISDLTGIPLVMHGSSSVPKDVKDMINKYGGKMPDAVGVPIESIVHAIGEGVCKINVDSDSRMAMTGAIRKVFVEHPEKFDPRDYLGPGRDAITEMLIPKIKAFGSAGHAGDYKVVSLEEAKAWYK
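Giardia FBPA (40 nM reagent) was preincubated 10 min at RT with compound (up to 57.5 uM final), then substrate plus GAPDH/TPI/NAD/arsenate coupling system with diaphorase/resazurin was added; resorufin fluorescence (525/598 nm) was read after 20 min.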
NS1 inh – qHTS Assay for Inhibitors of Influenza NS1 Protein Function; Potency, µM (series often up to 46.1 µM); 270,000 tested, 0.4% active; AID 2326, 2010; calls by dose curve; note: actives are rising curves; nearly all actives have a fitted effect of over 50% in size
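OD600 was taken as the measure of yeast growth restored by compound in an NS1-expressing S. cerevisiae strain. Cells had been washed out of glucose medium and diluted 1:100 into galactose -URA medium, pH 6.0.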
CHX counter – Cycloheximide Counterscreen for Small Molecule Inhibitors of Shiga Toxin. cell reporter, cycloheximide protein synthesis inhibition counterscreen. max response, %. 300,000 tested, 12% active; in the data active = max response mostly above about 13%, no sharp cut-off; inactive = mostly below about 14%; note: read at 38.3 µM for the half of the compounds with a filed dose
Pf growth 48h – Primary qHTS for delayed death inhibitors of the malarial parasite plastid, 48 hour incubation; P. falciparum luciferase growth in erythrocytes, 48 h; Potency, µM (titrated, usually from 28.7 µM), usual class: inhibitors; 310,000 tested, 5.9% active; AID 504832, 2011
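Luminescence readout; reporter = integrated firefly luciferase in P. falciparum. RBC culture at 2% hematocrit, 0.1% parasitemia final, 37 C/5% CO2; decreased signal taken as growth inhibition.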
Shiga inhibitor – A qHTS for Small Molecule Inhibitors of Shiga Toxin; inhibition, % at 38.7 µM; Vero cells, Shiga toxin protein synthesis inhibition reporter; 290,000 tested, 9.2% active; AID 2315, 2010; in the data active = inhibition mostly above about 28%, no sharp cut-off; inactive = mostly below about 43%
Pf growth 96h – Primary qHTS for delayed death inhibitors of the malarial parasite plastid, 96 hour incubation | P. falciparum luciferase reporter growth, 96 h | Potency, µM (titrated, usually from 28.7 µM), usual class: inhibitors | AID 504834, 2011 | 320,000 tested, 6.9% active
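P. falciparum expressing integrated firefly luciferase grown in erythrocytes (2% hematocrit, 0.05% parasitemia final) with compounds for 96 hours at 37 C, 5% CO2. Growth inhibition read as loss of luminescence after adding luciferase detection reagent.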
A number is an active result; i = inactive; ? = inconclusive; nt = not tested or not shown; [ ] = remark or other dose. Unless noted, calls come from the whole dose curve; as a rule, active = well fitted curve in the direction sought with a large enough effect; inconclusive = small, poorly fitted or top-dose-only effect, or another doubt; inactive = no such curve, though single readings can be large; an effect the other way counts as inactive or inconclusive.

SMILES	FBPA Giardia inh	NS1 inh	CHX counter	Pf growth 48h	Shiga inhibitor	Pf growth 96h
O=C(CCn1c(=O)oc2ccccc21)N1CCN(c2ccccc2F)CC1	i	i	i	i	i	?
COc1ccc(N=Nc2nc3ccc(Br)cc3n2C)cc1	?	i	40	?	70	i
O=C(CCl)Nc1cn(-c2ccccc2)nc1-c1ccccc1	i	nt	39	?	i	?
NC(=S)NC(=O)/C=C/c1ccccc1	i	nt	30.3	i	65.8	2.08µM
Cc1[nH]c2ccccc2c1CN(C)C	i	nt	nt	nt	nt	nt
CCOc1ccc(C(C)NC(=O)Cc2ccccc2F)cc1OCC (configuration not stated)	i	nt	i	?	i	1.3µM
COc1ccc(N2C(=O)/C(=C\c3ccco3)N=C2SCC(=O)NC(C)(C)C)cc1Cl	i	i	13	?	i	?
Cc1[nH]n(-c2nc(-c3ccc(Cl)cc3)cs2)c(=O)c1N=Nc1ccc(O)cc1	i	i	i	?	i	6.6µM
COc1ccccc1/C=C(\NC(=O)c1ccccc1)C(=O)NCc1ccco1	i	i	i	i	i	i
COc1cccc(NC(=O)CCS(=O)(=O)c2ccc3c(c2)oc(=O)n3C)c1	nt	i	i	i	i	?
Cc1ccc(CN2CC[C@H]3C=CCc4cccc(c43)C2)cc1	nt	nt	nt	5.2µM	nt	?
COc1ccc(NC(=O)CN2C(=O)NC(c3ccccc3)(c3ccccc3)C2=O)cc1OC	i	i	i	i	i	i
CSc1ccc(-c2ccco2)nn1	?	nt	25	i	127	i
CCCn1c2ccccc2c2cnn(CC(=O)NCCCN3CCCC(C)C3)c(=O)c21 (configuration not stated)	nt	i	i	i	i	15µM
O=C(NC1=NCCS1)c1cc(-c2ccc(F)cc2)nc2ccccc12	i	i	17	i	i	i
COC(=O)CCC(=O)OC1(C)C(=O)C=C2C=C(C3CC3)N(CC(C)C)C=C2C1=O (configuration not stated)	?	i	i	2.9µM	i	1.9µM
COc1ccccc1Oc1coc2cc(OC(=O)N3CCOCC3)ccc2c1=O	i	i	i	i	i	i
CN(Cc1ccccc1F)c1nc(-c2cccs2)nc2ccccc12	i	i	i	9.3µM	i	i
COc1ccc(N2CCN(C(=O)c3cn(Cc4ccccc4)nc3-c3cccnc3)CC2)cc1	nt	nt	nt	?	nt	10µM
COc1ccc(-c2cc(C(=O)N3CCN(c4ncccn4)CC3)c3ccccc3n2)cc1	nt	nt	nt	i	nt	i
O=[N+]([O-])c1cc(/C=N\Nc2nc(-c3ccccc3)cs2)ccc1O	i	nt	23	12µM	i	i
CCNc1ncc2nc(-c3cccs3)c(=O)n(-c3ccc(OC)cc3)c2n1	i	nt	nt	nt	nt	nt
Cc1cccc(N(C(=O)c2csnn2)C(C(=O)NCc2ccccc2)c2cccs2)c1 (configuration not stated)	i	i	i	i	i	i
C=CCCC(=O)N1CCC(n2nccc2NC(=O)c2ccccc2C)CC1	nt	i	i	i	i	?
O=C(CNC(=O)c1cccc(Br)c1)N/N=C/c1ccc2c(c1)OCO2	i	i	24.3	i	78.7	i
SMILES	FBPA Giardia inh	NS1 inh	CHX counter	Pf growth 48h	Shiga inhibitor	Pf growth 96h
CN1CCN(c2ccncc2S(=O)(=O)N2CCCCC2)CC1	i	?	i	i	i	?
CN(C)S(=O)(=O)c1ccc2c(c1)C(=NNC(N)=O)c1cc(S(=O)(=O)N(C)C)ccc1-2	i	i	i	i	i	i
CN1CCN(c2nc3c(c(=O)n(C)c(=O)n3C)n2Cc2cccc3ccccc23)CC1	i	?	i	10µM	i	nt
COc1ccccc1/C=C\C(=O)OC[C@@H]1CCCN2CCCC[C@H]12	i	nt	nt	nt	nt	nt
CCN(CC)c1ccc(/C=C2\CCC(/C=C(\C#N)C(=O)Nc3ccccc3F)=C2N2CCOCC2)cc1	i	i	i	i	i	i
S=C(NC1CCCCC1)N1CCN(Cc2ccccc2Cl)CC1	i	i	i	?	i	?
COc1ccc(C(=O)Nc2cccc(/C(C)=N/NC(=O)c3ccc([N+](=O)[O-])c(C)c3)c2)cc1OC	i	i	i	i	i	i[5.75 µM]
COc1ccc(CCNC(=O)CC(C)S(=O)(=O)c2ccc3c(c2)NC(=O)CO3)cc1OC (configuration not stated)	i	i	i	i	i	i
